Some test systems named below: DU-145 prostate; K-562 leukemia; MALME-3M melanoma; MDA-MB-231 breast; SF-268 CNS; SF-295 CNS; SF-539 CNS; UACC-257 melanoma; M14 melanoma.
What all share (assay): NCI-60 one-dose screen, 48 h (100 = growth as untreated, 0 = no growth, -100 = all killed)
What all share (details): 10 µM

About 83,000 compounds went through this panel and 20% of them were active in at least one assay; those are over-represented in the sample as a whole.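 Results are percent growth after 48 hours of single-concentration exposure. 100 means growth as in untreated cells, lower positive values show inhibition; negative values down to -100 show cell death.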 A number with no mark means an inactive call. Activity calls are given as the source filed them. How the source made its calls: active means growth percent below 10; inactive means the rest.

For the compound `CCOc1ccc(/C=N/NC(=O)Cn2nc(Cc3ccccc3)c3onc(C)c3c2=O)cc1`, the growth in the test with DU-145 prostate is 30.6%; with K-562 leukemia, 75%; in the test with MALME-3M melanoma, -11.8% (active); in the test with MDA-MB-231 breast, 9.5% (active); with SF-268 CNS it was -9.54% (active); in the test with SF-295 CNS, 10.8%. The results for the growth with SF-539 CNS, in the test with UACC-257 melanoma and in the test on M14 melanoma were -47.2% (active), 66.2% and 57.6%, respectively.

Take `O=c1[nH]c2ccccc2cc1CSc1ccc(Nc2nccc(-c3ccc(Cl)cc3)n2)cc1`: the growth with DU-145 prostate was -52% (active); in the test on K-562 leukemia, 36.2%; in the test with MALME-3M melanoma, -54.3% (active); in the test on MDA-MB-231 breast it was -56.1% (active); with SF-268 CNS, 2.16% (active); in the test with SF-295 CNS it was -90.8% (active). The growth is -89% (active) with SF-539 CNS, 54.1% in the test on UACC-257 melanoma and 30.8% in the test with M14 melanoma.

Regarding `Cc1cc(=O)oc2cc(OCCCCOc3ccc(/C=C/C(=O)Nc4ccccc4[N+](=O)[O-])cc3)ccc12`, the growth with DU-145 prostate is 102%; in the test on K-562 leukemia it was 102%; in the test with MALME-3M melanoma it was 101%; in the test with MDA-MB-231 breast it was 102%; in the test with SF-268 CNS, 120%; in the test on SF-295 CNS it was 99.8%. In addition, the values for the growth in the test with SF-539 CNS, in the test on UACC-257 melanoma and with M14 melanoma were 98.8%, 111% and 112%, respectively.

As for `CCOc1ccc2ncc(C#Cc3cncc(C(=O)Nc4ccc(CN5CCN(C)CC5)c(C(F)(F)F)c4)c3)n2n1`, the growth in the test with DU-145 prostate was -96.7% (active); with K-562 leukemia, 4.86% (active); with MALME-3M melanoma, -81.9% (active); with MDA-MB-231 breast, -88.9% (active); in the test with SF-268 CNS, -49.4% (active); in the test on SF-295 CNS, -88.5% (active). Besides, the growth was -97.9% (active) in the test with SF-539 CNS, -62.2% (active) in the test with UACC-257 melanoma and -73% (active) in the test on M14 melanoma.

In the case of `OCCCNc1oc(-c2ccccc2)nc1[P+](c1ccccc1)(c1ccccc1)c1ccccc1`, the growth in the test on DU-145 prostate was 8.36% (active); with K-562 leukemia, 11.1%; with MALME-3M melanoma, -26% (active); in the test with MDA-MB-231 breast, -8.13% (active); in the test with SF-268 CNS it was 6.17% (active); in the test with SF-295 CNS, 2.62% (active). Also, the growth was 4.68% (active) in the test with SF-539 CNS, -10.3% (active) with UACC-257 melanoma and 10.1% with M14 melanoma.

Take `CC(=O)Oc1ccccc1C(=O)Oc1ccc(C(=O)/C=C/c2ccncc2)cc1`: the growth is 46.2% with DU-145 prostate; 11.6% in the test with K-562 leukemia; 86.2% in the test with MALME-3M melanoma; 40.8% in the test on MDA-MB-231 breast; 75% with SF-268 CNS; 59.1% in the test with SF-295 CNS. Further, the growth is -35.6% (active) in the test with SF-539 CNS, 94.9% in the test with UACC-257 melanoma and 47.6% with M14 melanoma.

Regarding `CN1CCN(Cc2ccc(NC(=O)c3cncc(C#Cc4cnc5ccc(N[C@H]6CCOC6)nn45)c3)cc2C(F)(F)F)CC1`, the growth with DU-145 prostate is -99.9% (active); with K-562 leukemia, 0.651% (active); in the test on MALME-3M melanoma, -97.3% (active); in the test with MDA-MB-231 breast, -92.4% (active); in the test with SF-268 CNS, -74.5% (active); in the test on SF-295 CNS it was -98.4% (active). Moreover, the results for the growth in the test on SF-539 CNS, in the test on UACC-257 melanoma and in the test on M14 melanoma were -99.7% (active), -84.1% (active) and -82% (active), respectively.

In the case of `Clc1cccc(N/N=C/c2c[nH]c3ccccc23)n1`, the growth with DU-145 prostate is 48.7%; with K-562 leukemia it was 13.8%; in the test on MALME-3M melanoma, 50.6%; in the test with MDA-MB-231 breast, -0.126% (active); in the test with SF-268 CNS it was 19.9%; in the test with SF-295 CNS it was 49.5%. In addition, the growth is 6.26% (active) with SF-539 CNS, 68% with UACC-257 melanoma and 43.6% in the test with M14 melanoma.

Take `O=C(CSc1nnc(-c2c[nH]c3ccccc23)n1-c1ccccc1)c1ccc(Br)cc1`: the growth with DU-145 prostate was 58.5%; with K-562 leukemia it was 82%; in the test with MALME-3M melanoma, 71%; in the test with MDA-MB-231 breast it was 66%; with SF-268 CNS it was 49.1%; in the test with SF-295 CNS it was 33.7%. Besides, the values for the growth in the test on SF-539 CNS, in the test on UACC-257 melanoma and with M14 melanoma were 62%, 52.6% and 51%, respectively.

As to `Cn1c(O)c(N=Nc2nc(-c3cc4ccccc4oc3=O)cs2)c2cc(Br)ccc21`, the growth was 101% with DU-145 prostate; 100% in the test on K-562 leukemia; 49.8% in the test on MALME-3M melanoma; 41.4% with MDA-MB-231 breast; 47.2% in the test on SF-268 CNS; 14.3% in the test on SF-295 CNS. In addition, the growth is -6.85% (active) with SF-539 CNS, 100% in the test with UACC-257 melanoma and 88.7% in the test with M14 melanoma.

`CC(=O)Nc1ccc(-c2cn(-c3cccc(C(=O)Nc4ccc(Cl)c(C(F)(F)F)c4)c3)nn2)cn1`: the growth is 3.54% (active) in the test on DU-145 prostate; 4.92% (active) in the test on K-562 leukemia; -89.6% (active) with MALME-3M melanoma; -87% (active) in the test with MDA-MB-231 breast; 6.74% (active) in the test with SF-268 CNS; -64.2% (active) in the test with SF-295 CNS. Besides, the results for the growth in the test with SF-539 CNS, in the test with UACC-257 melanoma and in the test with M14 melanoma were -97.4% (active), -21.8% (active) and -49.1% (active), respectively.

On to `C/C(=N\N=C\c1ccc(Cl)c([N+](=O)[O-])c1)c1ccc2c(c1)Nc1ccccc1S2`, for which the growth is 28.1% in the test with DU-145 prostate; 38.6% with K-562 leukemia; -3.5% (active) in the test with MALME-3M melanoma; 32.4% in the test on MDA-MB-231 breast; 47.3% in the test with SF-268 CNS; 42.7% in the test on SF-295 CNS. Further, the growth in the test on SF-539 CNS is 12.8%; in the test with UACC-257 melanoma, 51.2%; in the test with M14 melanoma, 62.6%.

In the case of `C/C(=N\NC(N)=S)c1ccc(Nc2nc(SC(C)C)nc(-c3ccccc3)c2C#N)cc1`, the growth was 70.5% in the test on DU-145 prostate; 87.2% in the test on K-562 leukemia; 55.7% in the test on MALME-3M melanoma; 40.5% in the test on MDA-MB-231 breast; 54.8% in the test with SF-268 CNS; 44.3% in the test with SF-295 CNS. The figures for the growth in the test on SF-539 CNS, in the test on UACC-257 melanoma and in the test with M14 melanoma were 30.7%, 85.1% and 77.4%, respectively.

For the compound `NS(=O)(=O)c1ccc(NC(=O)CSc2ccc(-c3ccccc3)nn2)c(Br)c1`, the growth was 75.9% with DU-145 prostate; 96% in the test with K-562 leukemia; 72.8% in the test with MALME-3M melanoma; 47.7% in the test with MDA-MB-231 breast; 20.8% in the test on SF-268 CNS; 69.9% in the test with SF-295 CNS. For the same compound, the figures for the growth in the test on SF-539 CNS, with UACC-257 melanoma and in the test on M14 melanoma were 48.5%, 100% and 99.1%, respectively.

The values above are taken from PubChem BioAssay (NCI).
